# Experimental data as given in publication PMC11062922 (Nature Chemical Biology, 2023).
# Where two headings read alike, the source gives them in different places.
# Legend:
# Parameters in all cases: species or system human, MV4-11 + K-562 + COLO205 + SK-N-BE2 + OVCAR-8
# IRAK1 = details: read-out: apparent Kd, n = 1
# TBK1 = details: read-out: apparent Kd, n = 1
# EPHB6 = details: read-out: apparent Kd, n = 1
# PRKDC = details: read-out: apparent Kd, n = 1
# CAMK4 = details: read-out: apparent Kd; compound concentrations: 100 nM and 1000 nM (sheet 'Samples'), CATDS: 7.8205742217562803E-3; n = 1
# ERN1 = details: read-out: apparent Kd, compound concentrations: 100 nM and 1000 nM (sheet 'Samples'), n = 1
# MERTK = details: read-out: apparent Kd, n = 1
# PAK4 = details: compound concentrations:0.3nM, 1nM, 3nM, 10nM, 30nM, 100nM, 300nM, by the legend:Standard error of the EC50 estimation as provided by the drc package.; for Kd: read-out: apparent Kd
# PKN3 = details: compound concentrations:0.3nM, 1nM, 3nM, 10nM, 30nM, 100nM, 300nM, by the legend:Standard error of the EC50 estimation as provided by the drc package.; for Kd: read-out: apparent Kd
# STRADA = details: read-out: apparent Kd, n = 1
# SYK = details: read-out: apparent Kd, n = 1
# MAP2K5 = details: read-out: apparent Kd, compound concentrations: 100 nM and 1000 nM (sheet 'Samples'), n = 1
# PIM1 = details: read-out: apparent Kd, n = 1
# PRKX;PRKY = details: read-out: apparent Kd, n = 1
# MAPK1 = details: read-out: apparent Kd, compound concentrations: 100 nM and 1000 nM (sheet 'Samples'), n = 1
# CSNK1G1 = details: read-out: apparent Kd; compound concentrations: 100 nM and 1000 nM (sheet 'Samples'), CATDS: 5.3431605837735603E-3; n = 1
# MAPK11 = details: read-out: apparent Kd, compound concentrations: 100 nM and 1000 nM (sheet 'Samples'), n = 1
# PIM2 = details: read-out: apparent Kd; compound concentrations: 100 nM and 1000 nM (sheet 'Samples'), CATDS: 4.10108684490637E-3; n = 1
# PRKCI = details: read-out: apparent Kd; compound concentrations: 100 nM and 1000 nM (sheet 'Samples'), CATDS: 3.8239218597995801E-3; n = 1
# [1] = compound concentrations:100 nM and 1000 nM (sheet 'Samples')
# [2] = 1000nM,R2:0.96781137417830099,slope:0.58987671625518001,EC50 Standard Error
# [3] = 1000nM,R2:0.99888452271644701,slope:1.2700915856501001,EC50 Standard Error
# [4] = 1000nM,R2:0.98802455290270397,slope:1.1906156337481999,EC50 Standard Error
# [5] = 1000nM,R2:0.95736535454590599,slope:1.35169947345033,EC50 Standard Error
# [6] = 1000nM,R2:0.97831665287894598,slope:1.2194506521172099,EC50 Standard Error
# [7] = 1000nM,R2:0.90981556238152395,slope:1.4029304179145099,EC50 Standard Error
# 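Throughout, for EC50: competition pulldown with Kinobeads ε in cell lysates, inhibitor preincubated 45 min at 4 °C, bound kinases quantified by LC–MS/MS against DMSO control.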
# 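Throughout, for Kd: competition pulldown with Kinobeads ε in cell lysates, inhibitor preincubated 45 min at 4 °C, bound kinases quantified by LC–MS/MS against DMSO control.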
smiles,measurement,setting,value
CNC(=O)c1ccccc1Nc1nc(Nc2ccc(N3CCOCC3)cc2)ncc1Cl.Cl [GSK1576028A],potency estimated from few doses,IRAK1; [1],1020 nM
same,potency estimated from few doses,TBK1; [1],395 nM
CN1C[C@@H]2Cn3c(c(C4=C(c5cn(C)c6ccccc56)C(=O)NC4=O)c4ccccc43)C[C@H]2C1.Cl [RO0320234-001],potency estimated from few doses,EPHB6; [1],1960 nM
same,potency estimated from few doses,PRKDC; [1],859 nM
CCOC(=O)N1CCC(n2cnc(-c3ccc(F)cc3)c2-c2ccnc(N)n2)CC1 [SB-219952],potency estimated from few doses,CAMK4,1850 nM
same,potency estimated from few doses,ERN1; CATDS: 7.4915709296516997E-3,2200 nM
same,potency estimated from few doses,"MERTK; compound concentrations: 100 nM and 1000 nM (sheet 'Samples'), CATDS: 8.4469178777721397E-3",1410 nM
CCn1c(-c2nonc2N)nc2c(C#CC(C)(C)O)nc(OCCN)cc21.CCn1c(-c2nonc2N)nc2c(C#CC(C)(C)O)nc(OCCN)cc21.Cl.Cl [GSK902056A],EC50,PAK4; [2],5300 nM
same,Kd,PAK4; [2],4860 nM
same,EC50,PKN3; [3],10.2 nM
same,Kd,PKN3; [3],10.2 nM
Cc1cccc(Nc2nc(N[C@H]3CCCC[C@H]3N)ncc2C(N)=O)c1.Cl [GSK986310C],potency estimated from few doses,STRADA; [1],2120 nM
same,potency estimated from few doses,SYK; [1],79.7 nM
same,EC50,PAK4; [4],135 nM
same,Kd,PAK4; [4],65.9 nM
COc1ccc(Nc2ncc(C#N)c(Nc3ccccc3C(N)=O)n2)cc1N1CCN(C)CC1.Cl [GSK1558669A],potency estimated from few doses,ERN1; CATDS: 5.84806980625629E-3,2140 nM
same,potency estimated from few doses,"IRAK1; compound concentrations: 100 nM and 1000 nM (sheet 'Samples'), CATDS: 7.7027436488320998E-3",467 nM
same,potency estimated from few doses,MAP2K5; CATDS: 8.5242635319968205E-3,318 nM
same,potency estimated from few doses,"SYK; compound concentrations: 100 nM and 1000 nM (sheet 'Samples'), CATDS: 6.16985372159695E-3",1440 nM
same,potency estimated from few doses,"TBK1; compound concentrations: 100 nM and 1000 nM (sheet 'Samples'), CATDS: 1.0324038658374401E-2",172 nM
O=C1N=C(NCCc2ccc(Cl)cc2)S/C1=C\c1ccc2ncccc2c1 [RO4498479-000],potency estimated from few doses,"EPHB6; compound concentrations: 100 nM and 1000 nM (sheet 'Samples'), CATDS: 6.9765900844718596E-3",1660 nM
same,potency estimated from few doses,"PIM1; compound concentrations: 100 nM and 1000 nM (sheet 'Samples'), CATDS: 9.1477666322176705E-3",691 nM
Cl.NCc1ccc(-c2nc(-c3ccc(Cl)c(O)c3)c(-c3ccncc3)[nH]2)cc1 [SB-476429-A],EC50,PKN3; [5],38.4 nM
same,Kd,PKN3; [5],38.4 nM
CN(c1ccc(NC(=O)Nc2cccc(Cl)c2)cc1)c1ccnc(N)n1.Cl [GW830707A],potency estimated from few doses,"PRKX;PRKY; compound concentrations: 100 nM and 1000 nM (sheet 'Samples'), CATDS: 1.5379195282256401E-2",134 nM
Cc1ccc(Nc2ccnc(Nc3ccc4c(c3)CS(=O)(=O)C4)n2)cc1O.Cl [GW579362A],potency estimated from few doses,MAPK1; CATDS: 2.9087751414108801E-2,1350 nM
O=C1NC(=O)C(N2CCc3ccccc32)=C1c1ccccc1Cl [SB-373598],potency estimated from few doses,EPHB6; [1],615 nM
same,potency estimated from few doses,MERTK; [1],1850 nM
same,potency estimated from few doses,PIM1; [1],923 nM
same,potency estimated from few doses,PRKDC; [1],1200 nM
Cn1ncc2c(N)ncnc21 [SKF-18267],potency estimated from few doses,CSNK1G1,716 nM
same,potency estimated from few doses,"EPHB6; compound concentrations: 100 nM and 1000 nM (sheet 'Samples'), CATDS: 4.7916385769682596E-3",887 nM
same,potency estimated from few doses,ERN1; CATDS: 4.2148373609633104E-3,1180 nM
same,potency estimated from few doses,"IRAK1; compound concentrations: 100 nM and 1000 nM (sheet 'Samples'), CATDS: 3.5689080514204499E-3",1830 nM
same,potency estimated from few doses,MAP2K5; CATDS: 4.1093022417344298E-3,1250 nM
same,potency estimated from few doses,MAPK11; CATDS: 4.4454363185357799E-3,1040 nM
same,potency estimated from few doses,MAPK1; CATDS: 4.58474987436945E-3,974 nM
same,potency estimated from few doses,"MERTK; compound concentrations: 100 nM and 1000 nM (sheet 'Samples'), CATDS: 9.2588510560485896E-3",294 nM
same,potency estimated from few doses,"PIM1; compound concentrations: 100 nM and 1000 nM (sheet 'Samples'), CATDS: 7.3887725324269602E-3",412 nM
same,potency estimated from few doses,PIM2,1260 nM
same,potency estimated from few doses,PRKCI,1500 nM
same,potency estimated from few doses,"PRKDC; compound concentrations: 100 nM and 1000 nM (sheet 'Samples'), CATDS: 6.2124168993476997E-3",547 nM
same,potency estimated from few doses,"STRADA; compound concentrations: 100 nM and 1000 nM (sheet 'Samples'), CATDS: 3.7902262633519698E-3",1540 nM
same,potency estimated from few doses,"SYK; compound concentrations: 100 nM and 1000 nM (sheet 'Samples'), CATDS: 5.7016392995471003E-3",635 nM
same,potency estimated from few doses,"TBK1; compound concentrations: 100 nM and 1000 nM (sheet 'Samples'), CATDS: 5.0307170658674197E-3",804 nM
COc1cccc2c(-c3ccncc3)c(-c3ccc(F)cc3)nn12 [GW468513X],potency estimated from few doses,MAPK11; CATDS: 3.7828559303077401E-2,1640 nM
CCn1c(-c2nonc2N)nc2c(C#CC(C)(C)O)nc(OCCNC)cc21.Cl [GSK949675A],potency estimated from few doses,PRKX;PRKY; [1],355 nM
same,EC50,PAK4; [6],316 nM
same,Kd,PAK4; [6],218 nM
same,EC50,PKN3; [7],89.8 nM
same,Kd,PKN3; [7],89.8 nM
CN(c1ccc(NC(=O)N2CCN(CCCN3CCOCC3)CC2)cc1)c1ccnc(Nc2ccc(CS(C)(=O)=O)cc2)n1.Cl [GW830899A],potency estimated from few doses,MAPK1; CATDS: 2.6373806441713499E-2,807 nM
Fc1ccc(-c2c(-c3ccncc3)[nH]c3cccnc23)cc1 [RO1153853-000],potency estimated from few doses,MAPK11; CATDS: 6.1294477906433602E-2,838 nM
NCCNS(=O)(=O)c1ccc(-c2ccnc3[nH]ccc23)cc1 [GSK977617A],potency estimated from few doses,MERTK; [1],1440 nM
Clc1cc(Cl)cc(Nc2ccnc(Nc3cc(Cl)cc(Cl)c3)n2)c1 [GSK175726A],potency estimated from few doses,"EPHB6; compound concentrations: 100 nM and 1000 nM (sheet 'Samples'), CATDS: 8.5475708332426303E-3",1630 nM
same,potency estimated from few doses,"PRKDC; compound concentrations: 100 nM and 1000 nM (sheet 'Samples'), CATDS: 1.07981791880609E-2",607 nM
